# Test results taken from ChEMBL document CHEMBL3988442, “University of Dundee, Small-Polar-MMV Screening Library” (2021).
# Hit rate of the full screen: of about 66,000 compounds, about 960 (1.5%) showed an effect of 50% or more. The sample as a whole holds a higher share of strong results than the screen did.
# System: Trypanosoma brucei
# Test: Trypanosoma brucei 72 hour study
# Assay type: functional, organism-based
# Set-up: scale not given: in the data most compounds retested in dose-response had high values
structure (smiles),measurement,setting,value
CC(=O)N1CCC(Nc2cc(F)ccc2OCC2CCCO2)CC1 (centres undefined),Percent Effect,10 µM,-21.13%
COCC1CN(Cc2ccc(C)s2)Cc2nnn(C)c21.O=C(O)C(F)(F)F (centres undefined),Percent Effect,"30.3 µM, […]",-30.47%
O=C1C(NCc2nnc3n2CCCC3)CCN1c1ccccc1F (centres undefined),Percent Effect,10 µM,0.3109%
CN1[C@@H](C(=O)NCC2CC2)C[C@H]2CN(Cc3cccc(C#N)c3)C[C@H]21.O=C(O)C(F)(F)F.O=C(O)C(F)(F)F,Percent Effect,"30.3 µM, […]",-35.21%
CCN(C)c1ncnc2c1CCN(Cc1ccncc1)CC2.O=C(O)C(F)(F)F.O=C(O)C(F)(F)F.O=C(O)C(F)(F)F,Percent Effect,"30 µM, 30.03 µM",14.6%
CC1c2ncc(COc3cccnc3)n2CCN1Cc1ccco1 (centres undefined),Percent Effect,"30.3 µM, […]",-3.756%
CC(C)C1SCC(=O)Nc2c1cnn2-c1ccc(Cl)cc1 (centres undefined),Percent Effect,"30 µM, 30.03 µM",16.61%
CC(C)N(C)S(=O)(=O)c1ccc2c(c1)CCN(C(=O)c1cscn1)C2,Percent Effect,"30 µM, 30.03 µM",-38.59%
CN1CC[C@H](N(C)Cc2ccccc2)C[C@H](O)C1,Percent Effect,"30.3 µM, […]",-4.232%
CN1CC[C@H](N(Cc2ccccc2)Cc2ccccc2)C[C@H](O)C1,Percent Effect,"30.3 µM, […]",67.88%
CN1CC[C@H](N(Cc2ccccc2)CC2CC2)C[C@H](O)C1,Percent Effect,"30.3 µM, […]",2.753%
O=C(O)C(F)(F)F.O=C(c1ccsc1)N1CCO[C@@H]2CN(Cc3ccco3)CC[C@@H]2C1,Percent Effect,"30.3 µM, […]",-78.45%
CNC(=O)CN1CCOCC12CCN(CCc1ccccc1)CC2.O=C(O)C(F)(F)F.O=C(O)C(F)(F)F,Percent Effect,"30 µM, 30.03 µM",40.27%
CC(C)(C)C(NCC(=O)N1CCNC(=O)C1)c1ccccc1 (centres undefined),Percent Effect,"30 µM, 30.03 µM",-32.1%
CCc1nc(NS(=O)(=O)c2ccc(C)cc2Cl)no1,Percent Effect,"30 µM, 30.03 µM",33.48%
CCc1nc(NS(=O)(=O)c2cc(C)c(F)cc2Cl)no1,Percent Effect,"30.3 µM, […]",54.01%
CCc1nc(NS(=O)(=O)c2ccc(F)cc2Cl)no1,Percent Effect,"30.3 µM, […]",-4.749%
CN(C)C(=O)c1cnc2n1CCN(Cc1ccc3c(c1)OCO3)C2.O=C(O)C(F)(F)F,Percent Effect,"30.3 µM, […]",-102%
CC(O)CN1CCC(CNCc2ccccc2OC(F)(F)F)CC1 (centres undefined),Percent Effect,"30 µM, 30.03 µM",-22.34%
CC(O)CN1CCC(CNCc2cccc(Cl)c2)CC1 (centres undefined),Percent Effect,"30.3 µM, […]",36.81%
CC(O)CN1CCC(CNCc2cccc(C(F)(F)F)c2)CC1 (centres undefined),Percent Effect,"30.3 µM, […]",86.87%
CC(O)CN1CCC(CNCc2ccc(OC(F)(F)F)cc2)CC1 (centres undefined),Percent Effect,10 µM,63.69%
CC(O)CN1CCC(CNCc2cccc(Br)c2)CC1 (centres undefined),Percent Effect,"30 µM, 30.03 µM",-7.469%
CC(O)CN1CCC(CNCc2cccc(OC(F)(F)F)c2)CC1 (centres undefined),Percent Effect,10 µM,16.76%
CC(C)NC(=O)N1CC[C@H]2N(C)CC[C@@]2(C(=O)Nc2cccnc2)CC1,Percent Effect,"30.3 µM, […]",-97.82%
CC(C)N1CCO[C@@H]2CN(C(=O)Cc3cccs3)CC[C@@H]2C1.O=C(O)C(F)(F)F,Percent Effect,"30.3 µM, […]",-84.63%
Cc1ccc(-c2nc(CNS(=O)(=O)N(C)C)[nH]c2-c2ccccn2)cc1,Percent Effect,"30 µM, 30.03 µM",-19.21%
Cl.Fc1cccc(F)c1Cn1c(C2CCCNC2)cc2cccnc21 (centres undefined),Percent Effect,"30.3 µM, […]",11.23%
O=C(Nc1ccccc1Cl)N1CCN(CC2CC2)[C@@H]2CS(=O)(=O)C[C@@H]21,Percent Effect,"30 µM, 30.03 µM",-39.32%
CN(C)C(=O)[C@]12CCCN(CC3CC3)C[C@H]1CN(c1ccccn1)C2.O=C(O)C(F)(F)F.O=C(O)C(F)(F)F,Percent Effect,"30.3 µM, […]",0.08001%
NCC1CN(C(=O)Cn2ncc(N3CCCCC3)cc2=O)CCO1 (centres undefined),Percent Effect,"30.3 µM, […]",7.872%
Cc1ccc(CN2CCC3(CC2)CN(C(=O)c2cnccn2)CCO3)o1.O=C(O)C(F)(F)F,Percent Effect,"30.3 µM, […]",-12.58%
Cc1ccccc1-c1cc(NC(=O)NC2CCC(O)CC2)n(CCO)n1 (centres undefined),Percent Effect,"30.3 µM, […]",-152.8%
NC(=O)c1c[nH]nc1NC(=O)c1cccc(Cl)c1,Percent Effect,"30.3 µM, […]",-12.02%
O=S(=O)(NCCc1nc(-c2cccnc2)n[nH]1)NCc1ccccc1,Percent Effect,"30.3 µM, […]",-84.2%
O=C(O)C(F)(F)F.O=C(O)C(F)(F)F.O=C(c1ccsc1)N1C[C@@H]2OCCN(CCN3CCCC3)[C@@H]2C1,Percent Effect,"30.3 µM, […]",-142.2%
O=C(C1CCC1)N1CCC2(CCCN2CC2CC2)CC1.O=C(O)C(F)(F)F,Percent Effect,"30.3 µM, […]",-53.73%
COc1cccc(-c2noc(-c3ccc(NCC(C)C)nc3)n2)c1OC,Percent Effect,"30 µM, 30.03 µM",3.504%
COCC(C)NCc1nc(-c2ccc(C)cc2)c(-c2ccccn2)[nH]1 (centres undefined),Percent Effect,"30 µM, 30.03 µM",72.12%
Br.O=C(CN(C1=NCCCC1)c1ccccc1)c1ccccc1,Percent Effect,"30 µM, 30.03 µM",-30.63%
COc1ccc(NC(=O)c2cnc(C3CCN(C)CC3)nc2C)cc1,Percent Effect,"30.3 µM, […]",-7.704%
O=C(NCCC1COc2ccccc2O1)c1ccc(N2CC(O)C2)nc1 (centres undefined),Percent Effect,"30 µM, 30.03 µM",57.01%
Cl.c1cnc2c(c1)cc(C1CCOCC1)n2CCN1CCOCC1,Percent Effect,"30.3 µM, […]",3.621%
CCN(Cc1ccncc1)c1cc(C2CCNCC2)nc(C)n1,Percent Effect,"30 µM, 30.03 µM",-25.3%
CC1CCC(N2Cc3nc(N)ncc3C2=O)CC1 (centres undefined),Percent Effect,"30.3 µM, […]",59%
O=C(O)C(F)(F)F.O=C(O)C(F)(F)F.c1cncc(CN2CCn3c(Cn4cncn4)cnc3C2)c1,Percent Effect,"30.3 µM, […]",-106.7%
COc1ccc(Cl)cc1C(C(=O)O)N1CCSCC1 (centres undefined),Percent Effect,"30.3 µM, […]",-71.2%
Cc1ccc(CN(Cc2ccncc2)C2CC(C)(C)NC(C)(C)C2)o1.O=C(O)CC(O)(CC(=O)O)C(=O)O,Percent Effect,"30.3 µM, […]",-22.8%
O=C(Nc1nccs1)NC1CCN(Cc2ccccc2)C1 (centres undefined),Percent Effect,"30 µM, 30.03 µM",-14.85%
Nc1nccnc1C(=O)NC1CCCN(Cc2c(F)cccc2F)C1 (centres undefined),Percent Effect,"30 µM, 30.03 µM",-36.01%
Nc1nccnc1C(=O)NC1CCN(Cc2ccccc2)C1 (centres undefined),Percent Effect,"30 µM, 30.03 µM",52.39%
c1ccc(N2CCC(OCC3CCCCO3)CC2)nc1 (centres undefined),Percent Effect,"30.3 µM, […]",-91.25%
COc1cc(CNCCn2ccnc2)cc2c1OCO2.Cl,Percent Effect,"30.3 µM, […]",6.439%
COc1cc(CNCc2ccc(C(C)O)cc2)cc2c1OCO2 (centres undefined),Percent Effect,"30 µM, 30.03 µM",8.941%
COc1cc(CNCC(O)c2ccccc2)cc2c1OCO2.Cl (centres undefined),Percent Effect,"30.3 µM, […]",51.8%
Cc1cccc(COc2ccc(C(C)N)cc2)c1.Cl (centres undefined),Percent Effect,"30 µM, 30.03 µM",102.3%
Cc1cccc(COc2ccc(C(C)NS(N)(=O)=O)cc2)c1 (centres undefined),Percent Effect,"30 µM, 30.03 µM",4.364%
Cc1cccc(COc2ccc(C(C)NC(=O)CNC(N)=O)cc2)c1 (centres undefined),Percent Effect,"30 µM, 30.03 µM",6.871%
CN1CC[C@H]2OCC[C@@H](C(=O)NCc3ccco3)[C@@H]2C1.O=C(O)C(F)(F)F,Percent Effect,"30 µM, 30.03 µM",-30.69%
COc1ccnc(N2C[C@@H]3CC[C@H](C2)N(CC2CCC2)C3=O)n1,Percent Effect,"30 µM, 30.03 µM",0.242%
O=C(O)C(F)(F)F.O=C1CC[C@H]2[C@H](CCN2S(=O)(=O)C2CC2)N1CCN1CCCC1,Percent Effect,"30.3 µM, […]",-16.69%
COCC(=O)NCCn1ccc2c(OC)cccc21,Percent Effect,"30 µM, 30.03 µM",21.63%
COc1cccc2c1ccn2CCNC(=O)CC(C)C,Percent Effect,"30 µM, 30.03 µM",-27.5%
COc1cccc2c1ccn2CCC(=O)NCCCC(=O)O,Percent Effect,"30 µM, 30.03 µM",53.78%
CC(C)(C)c1ncc2c(n1)CN(C(=O)c1ccncc1)C2,Percent Effect,"30 µM, 30.03 µM",-0.7468%
CC(C)(C)c1ncc2c(n1)CN(C(=O)c1ccc(-c3nc[nH]n3)cc1)C2,Percent Effect,"30 µM, 30.03 µM",54.09%
CN(C)c1ccc(C(=O)N2Cc3cnc(C(C)(C)C)nc3C2)cc1,Percent Effect,"30 µM, 30.03 µM",-40.98%
O=C(C1CCOCC1)N1CCO[C@H]2[C@H](Oc3cccnc3)CC[C@@H]21.O=C(O)C(F)(F)F,Percent Effect,"30 µM, 30.03 µM",-14.62%
CCN(CC)C(=O)CN(C)C(=O)c1ccc(-c2ccsc2)nc1C,Percent Effect,"30 µM, 30.03 µM",-62.98%
Cc1cc(CN(C)C(=O)CC(C)C)no1,Percent Effect,"30 µM, 30.03 µM",-35.18%
COc1ccccc1CC(=O)N(C)Cc1cc(C)on1,Percent Effect,"30 µM, 30.03 µM",-10.42%
COc1ccccc1CC(C)CC(=O)N(C)Cc1cc(C)on1 (centres undefined),Percent Effect,"30 µM, 30.03 µM",72.44%
CCc1nccn1C1CCCN(C(=O)C2=NN(C)C(=O)CC2)C1 (centres undefined),Percent Effect,"30.3 µM, […]",-18.44%
COc1ccc(C(C)(C)C)cc1CN1CCn2c(CO)nnc2C1.O=C(O)CC(O)(CC(=O)O)C(=O)O,Percent Effect,"30.3 µM, […]",3.045%
CC(=O)N1CCN([C@@H]2CC[C@@H](NC(=O)c3ccc(C)nc3)[C@H]2O)CC1,Percent Effect,"30.3 µM, […]",-14.37%
CCN1CCN(c2ncc3c(n2)CN(c2cnn(CC)c2)C3=O)CC1,Percent Effect,"30.3 µM, […]",-16.78%
CCOc1cc(CNc2nnn(C)n2)ccc1OCc1ccc(Cl)cc1,Percent Effect,"30.3 µM, […]",13.85%
O=C(c1ccc(-c2ccccc2)[nH]c1=O)N1CCN(C2CC2)CC1,Percent Effect,"30 µM, 30.03 µM",-17.15%
CN1[C@H]2CC[C@@H]1CN(C(=O)c1ccc(-c3ccccc3)[nH]1)CC2,Percent Effect,"30.3 µM, […]",99.15%
CO[C@H]1CN(C(=O)c2ccc(-c3ccccc3)[nH]2)CC[C@H]1N,Percent Effect,"30.3 µM, […]",21.81%
CCOC(=O)CCn1cnc2onc(-c3ccc(OC)cc3)c2c1=O,Percent Effect,"30 µM, 30.03 µM",-27.94%
Cc1nc(C2CCCN2C(=O)c2ccc3c(c2)nc(C)n3C)no1 (centres undefined),Percent Effect,10 µM,-28.6%
same,Percent Effect,"30.3 µM, […]",-7.833%
CS(=O)(=O)CC(=O)N1C[C@H]2CCC[C@@]2(COc2ccccn2)C1.O=C(O)C(F)(F)F,Percent Effect,"30.3 µM, […]",-20.95%
COc1cc(C(=O)NCc2ccc3c(c2)CCCN3C)cc(OC)c1Br,Percent Effect,"30.3 µM, […]",56.02%
COC(=O)c1cccc(C(=O)NCc2ccc3c(c2)CCCN3C)c1,Percent Effect,"30.3 µM, […]",1.912%
CN1CCCc2cc(CNC(=O)c3ccncc3)ccc21,Percent Effect,"30 µM, 30.03 µM",8.977%
CC(C)Oc1ccc(C(=O)NCc2ccc3c(c2)CCCN3C)cn1,Percent Effect,"30.3 µM, […]",9.808%
CN1CCCc2cc(CNC(=O)c3cc[n+]([O-])cc3)ccc21,Percent Effect,"30.3 µM, […]",2.114%
CN1CCCc2cc(CNC(=O)c3ccc(-n4cnnc4)cc3)ccc21,Percent Effect,"30.3 µM, […]",53.86%
CC(C)n1c(=O)c2ccccc2n(CCCN(C)C)c1=O.Cl,Percent Effect,"30 µM, 30.03 µM",2.697%
COCC(=O)Nc1ccnn1-c1ccc(Cl)cc1,Percent Effect,"30.3 µM, […]",12.6%
Cc1ncc2c(n1)C1(CCN(C(=O)C(C)C)CC1)OCC2.Cl,Percent Effect,"30.3 µM, […]",-4.848%
O=C(Cn1ccc2sccc2c1=O)NCc1ccccc1F,Percent Effect,"30 µM, 30.03 µM",1.93%
